Experimental data reported in PubChem BioAssay AID485344 (National Center for Advancing Translational Sciences (NCATS), 2010).
The campaign covered roughly 340,000 compounds. About 6,900 (2%) were called active. Shown is part of a subset that was picked to be rich in actives. A number with no mark means an inactive call. Cut-off read from the data, not from the text of the source: active = inhibition above about 30%; inactive = below that, where a call was filed.

Each compound was assayed against D(2) dopamine receptor (Homo sapiens) (UniProt P14416) (assay: HTS Assay for Allosteric Antagonists of the Human D2 Dopamine Receptor: Primary Screen for Antagonists). Conditions: HEK293 TREx D2 cells, calcium flux, dopamine EC80; at 10 µM; stronger effect = higher value.
Chain of D(2) dopamine receptor (Homo sapiens) (P14416 whole entry, looked up): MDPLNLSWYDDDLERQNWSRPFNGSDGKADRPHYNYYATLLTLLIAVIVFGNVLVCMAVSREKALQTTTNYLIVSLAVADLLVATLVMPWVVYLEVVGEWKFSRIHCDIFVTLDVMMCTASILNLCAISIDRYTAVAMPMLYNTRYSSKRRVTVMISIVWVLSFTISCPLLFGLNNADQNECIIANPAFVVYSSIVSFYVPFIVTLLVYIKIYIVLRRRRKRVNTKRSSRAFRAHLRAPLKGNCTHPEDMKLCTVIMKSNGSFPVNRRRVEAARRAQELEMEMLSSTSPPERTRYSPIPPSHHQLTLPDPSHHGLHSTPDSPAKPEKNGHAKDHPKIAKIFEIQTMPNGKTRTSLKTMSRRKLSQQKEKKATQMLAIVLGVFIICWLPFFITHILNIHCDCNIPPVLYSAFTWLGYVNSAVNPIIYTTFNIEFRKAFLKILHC
Summary of the method: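 Cells plated overnight at 30 C with tetracycline; no-wash calcium dye, 30–90 min RT; 10 s baseline; compound pinned; 180 s read; EC80 dopamine added; another 180 s read.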
Note: 0% is about no effect.

| SMILES | inhibition |
| --- | --- |
| Cc1ccn2cc(C(=O)NC3CCN(Cc4ccccc4)CC3)nc2c1 | 15.3% |
| COc1cccc(-n2c(SCC(=O)c3c[nH]c4ccccc34)nc3ccccc3c2=O)c1 | -2.99% |
| OCCC1CN(Cc2ccccc2-c2ccco2)CCN1Cc1ccsc1 (stereo unspecified) | -17.4% |
| Cc1nc2ccccc2c(=O)n1NC(=O)c1ccc(Cl)c([N+](=O)[O-])c1 | 11.3% |
| Cc1ccccc1N1CCN(CCCOc2ccc3c(C)cc(=O)oc3c2)CC1 | 109% (active) |
| Cc1ccc2oc(=O)c3cnn(CC(=O)N(Cc4ccco4)C4CCCCC4)c3c2c1 | 32.4% (active) |
| O=C(Cc1cc(=O)[nH][nH]1)N/N=C/c1ccccc1[N+](=O)[O-] | 11.1% |
| COc1cccc(C(=O)NNC(=O)c2cccc(F)c2)c1 | 0.993% |
| O=C1c2ccccc2S(=O)(=O)N1CC(O)Cn1c2ccccc2c2ccccc21 (stereo unspecified) | 26.9% |
| CC(C)Oc1ccc(S(=O)(=O)N2CCOCC2)cc1NC(=O)C1CCCC1 | -5.29% |
| Cc1ccc(Nc2nnc(SC(C)C(=O)NC3CC3)s2)cc1 (stereo unspecified) | -31.5% |
| O=C(CN1C(=O)c2cccnc2Oc2ccc(Cl)cc21)Nc1ccc(F)cc1 | 32.7% (active) |
| CCCCOCCCNC(=O)c1ccccc1OCC | -16% |
| O=C(CSc1cccc[n+]1[O-])c1ccc(Cl)cc1 | 11.7% |
| N#CCC(=O)Nc1ccc(C(=O)OCC(=O)Nc2sc3c(c2C#N)CCCC3)cc1 | -5.79% |
| COc1ccc(S(=O)(=O)N(CC(=O)N/N=C/c2ccccc2C(=O)O)c2ccccc2OC)cc1 | 1.95% |
| CCOc1ccc(NS(=O)(=O)c2ccc(Cl)c(C(=O)N(C)Cc3cccnc3)c2)cc1 | 10.8% |
| COc1ccc(C2=NN(C(=O)CSc3nc(=O)n4ccc(C)cc4n3)C(c3ccc(C)cc3)C2)cc1 (stereo unspecified) | -6.53% |
| Cc1nnsc1C(=O)N/N=C/c1ccccc1Cl | -8.27% |
| CCc1noc(C)c1C(=O)N1CCN(S(=O)(=O)c2cccc(C(F)(F)F)c2)CC1 | -22.3% |
| Cc1ccc2nc(-c3ccncc3)cc(C(=O)Nc3ccncc3)c2c1 | -15.6% |
| CC(=O)Nc1ccc(/C=N/NC(=O)c2cccs2)cc1 | -20.3% |
| COc1ccccc1OCC(=O)OCc1cc(-c2ccco2)on1 | 5.46% |

| SMILES | inhibition |
| --- | --- |
| Cc1ccc(NC(=O)COC(=O)CN2CCCCCC2=O)c(C)c1 | -4.24% |
| O=S(=O)(c1ccc(SCc2ccc(Br)cc2)nc1)N1CCOCC1 | -7.49% |
| O=C(CN1C(=O)c2cccnc2Oc2ccc(Cl)cc21)NCCc1ccccc1 | 10.8% |
| N[C@@H](Cc1ccccc1)C(=O)N1CCOCC1 | -3.78% |
| CC1CCN(C(=O)COC(=O)c2cc(=O)[nH]c3ccccc23)CC1 | -0.452% |
| CC(C)c1ccc(OCC(O)CN2CCN(c3ccccn3)CC2)cc1 (stereo unspecified) | 74.5% (active) |
| O=C(COC(=O)c1ccc2ncsc2c1)Nc1ccc(Cl)cc1 | 18.7% |
| CCN(CC(=O)NCc1cccs1)C(=O)/C=C/c1ccc(C)cc1 | 0.23% |
| CC(C)c1ccc(/C=C/C(=O)NCCCN2CCOCC2)cc1 | -4.54% |
| CCN(CC(=O)Nc1ccccc1C(=O)NC1CC1)Cc1cccs1 | 0.568% |
| O=C(Nc1nnc(CCc2ccccc2)s1)C1CCCO1 (stereo unspecified) | -19.8% |
| COc1ccc(OCC(=O)NNC(=O)c2cccc(C)c2)cc1 | 1.66% |
| Cc1ccc(CNC(=O)c2cc(-c3ccccc3C)n(CC3CC(c4cccc([N+](=O)[O-])c4)=NO3)n2)cc1 (stereo unspecified) | 6.93% |
| Cc1ccc(S(=O)(=O)N(C)C)cc1NC(=O)C(C)OC(=O)c1ccc2ccccc2n1 (stereo unspecified) | 5.2% |
| CC1CCCCC1NC(=O)NC(=O)COC(=O)C1=NN(c2ccccc2)C(=O)CC1 (stereo unspecified) | -16.5% |
| Cc1ccsc1C(=O)NCCc1ccco1 | 11.7% |
| O=C(NCCCN1CCCCCC1)C1CC(=O)N(C2CCCC2)C1 (stereo unspecified) | -15.4% |
| CCN(C(=O)CN1C(=O)/C(=C/c2ccc(F)cc2)SC1=S)C1CCS(=O)(=O)C1 (stereo unspecified) | -6.17% |
| Cc1ccc(N2CC(C(=O)NCCS(=O)(=O)N3CCN(c4ccccc4)CC3)CC2=O)cc1 (stereo unspecified) | 8.52% |
| CCC(C(=O)OCC(=O)Nc1c(Cl)cc(Cl)cc1Cl)c1ccccc1 (stereo unspecified) | -3.7% |
| CC(C)CN(C(=O)CSc1ncnc2sccc12)C1CCS(=O)(=O)C1 (stereo unspecified) | 6.11% |
| Cc1ccc(CN2CC(C(=O)N3CCN(S(=O)(=O)c4ccccc4)CC3)CC2=O)cc1 (stereo unspecified) | -4.27% |
| COCCn1c(C)cc(C(=O)COC(=O)CNC(=O)c2ccco2)c1C | -8.05% |

| SMILES | inhibition |
| --- | --- |
| CC(=O)Nc1ccc(SC[C@H](Cc2ccccc2)N2CC[C@@H](C)CCC2=O)cc1 | 6.05% |
| COc1ccc(Nc2cc(Cl)ccc2C(=O)O)cn1 | 9.54% |
| CCC(C(=O)N1CCN(S(=O)(=O)c2sc(C(=O)O)c(C)c2C(=O)O)CC1)c1ccccc1 (stereo unspecified) | 14.8% |
| COc1ccc(Cc2nnnn2CC(=O)O)cc1 | 35.2% (active) |
| Cc1ccc(C(=O)OCC(=O)N2CC(C)CC(C)C2)cc1S(=O)(=O)N1CCCCC1 (stereo unspecified) | 19.3% |
| CC(C)CCN1CCC(C)(NC(=O)c2ccccc2)C1=O (stereo unspecified) | 3.51% |
| COc1cccc(NC(=O)COC(=O)/C=C/c2ccco2)c1 | 13.2% |
| CC(C)(C)NC(=O)C(c1ccc(Cl)cc1)N(CCO)C(=O)c1snc(C(N)=O)c1N (stereo unspecified) | -7.69% |
| Cc1sc2nc(CSCC(=O)Nc3c(Cl)cccc3Cl)[nH]c(=O)c2c1C | 43.2% (active) |
| O=S(=O)(NCCCN1CCOCC1)c1ccc(F)c(Cl)c1 | 26.5% |
| Cn1c(=O)c(=O)n(C)c2cc(S(=O)(=O)NCCN3CCN(c4ccccc4F)CC3)ccc21 | 42.8% (active) |
| Cc1cccc(-c2ncc(CN3CCC(CO)(CCCc4ccccc4)CC3)cn2)c1 | 6.88% |
| O=C(c1ccc(OC2CCN(C/C=C/c3ccc(F)cc3)CC2)cc1)N1CCCCC1 | 26.2% |
| O=C(CNC(=O)c1ccc2ccccc2c1)Nc1ncccc1O | 6.52% |
| O=C(CN1CCN(C2CCS(=O)(=O)C2)CC1)N1N=C(c2ccc(Cl)cc2)CC1c1ccco1 (stereo unspecified) | -10.4% |
| O=C(COC(=O)/C=C/c1ccc(OC(F)F)cc1)NC1CCCCC1 | -18.9% |
| COc1cc(CNCc2ccc(OC)c3ccccc23)cc(OC)c1OC | 33% (active) |
| Cc1c(C(=O)NC2CCCCC2)oc2ccccc12 | 15.1% |
| Cc1ccc(OCCC(=O)OCC(=O)N2c3ccccc3NC(=O)C2(C)C)cc1 | 21.8% |
| CCOc1ccc(NC(=O)Nc2ccc(N(C)C(C)=O)cc2)cc1 | 31.6% (active) |
| O=C(CCCn1c(=O)[nH]c2cc(Cl)ccc2c1=O)NCCN1CCN(c2ccccc2)CC1 | 81.3% (active) |
| c1ccc(-c2cc3c(NCC4COc5ccccc5O4)ncnc3s2)cc1 (stereo unspecified) | 31.8% (active) |
| NS(=O)(=O)c1ccc(-c2ccc(/C=C3\SC(=O)NC3=O)o2)cc1 | 47.3% (active) |

| SMILES | inhibition |
| --- | --- |
| Cc1cccc(N2CCN(Cc3c(C)n(C)n(-c4ccccc4)c3=O)CC2)c1C | 41.2% (active) |
| CCN(CC(=O)Nc1c(F)cccc1F)C(=O)C1CCC1 | -5.66% |
| COc1ccc(-n2c(SCC(=O)NCc3cccs3)nnc2-c2ccoc2C)cc1 | 42.5% (active) |
| CCCn1nc(C(=O)OCc2nc(N)nc(Nc3ccccc3C)n2)c2ccccc2c1=O | 6.08% |
| Cc1cc(C(=O)COc2ccccc2Cl)c(C)n1C1CC1 | -29.6% |
| O=C(c1ccc(=O)[nH]c1)N(Cc1ccco1)C1(C(=O)NC2CCCCC2)CCCCC1 | 37.6% (active) |
| CCOC(=O)N1CCN(Cc2nc3cc(NC(=O)CC)ccc3n2CC)CC1 | 3.26% |
| CCCCN(C(=O)CSCC(=O)Nc1ccc(OC)cc1)c1c(N)n(CCC)c(=O)[nH]c1=O | 9.85% |
| COc1ccc(C(=O)NCc2ccc(C)cc2)cc1S(=O)(=O)N1CCCC1 | -8.88% |
| Cc1cccc(OCC(O)CN2CCN(CCN3C(=O)c4cccc5cccc(c45)C3=O)CC2)c1C (stereo unspecified) | -17.4% |
| Cc1ccc(NC(=O)NC(=O)c2ccccc2)cc1F | -2% |
| Cc1cccc(C)c1OCC(O)CN1CCCCC1 (stereo unspecified) | 13.3% |
| CC(=O)NCC(=O)N(Cc1ccco1)C1(C(=O)NC2CCCC2)CCCCC1 | 22.2% |
| C=CCN(c1ccc(C(=O)Nc2cc(C)cc(C)c2)cc1)S(C)(=O)=O | -5.69% |
| CCN(c1ccccc1)S(=O)(=O)c1cc(C(=O)NCc2ccccn2)ccc1C | -6.91% |
| COCCNC(=O)C1CCN(C(=O)C2CC(=O)N(c3ccc(C)cc3)C2)CC1 (stereo unspecified) | 30% (active) |
| CC1CC(C)CN(CCOc2cccc3ccccc23)C1 (stereo unspecified) | 55.1% (active) |
| CNC(=O)NC(=O)C(C)N1CCN(C/C=C/c2ccccc2)CC1 (stereo unspecified) | 33.5% (active) |
| CC1CN(C2CCCCC2)c2nc3c(c(=O)n(C)c(=O)n3C)n2C1 (stereo unspecified) | 38.7% (active) |
| CC12CCC(=O)N1C(C(=O)NCCN1C(=O)S/C(=C\c3ccccc3F)C1=O)CS2 (stereo unspecified) | -9.13% |
| CN(CC(=O)Nc1ccc(S(=O)(=O)N2CCCC2)cc1)Cc1ccc(Cl)c(Cl)c1 | -19.3% |
| COc1ccc(-c2cc(C(=O)NCCCN3CCCC3=O)c3ccccc3n2)cc1OC | 13.7% |
